Experimental data published in ChEMBL document CHEMBL4888484, “Replenishing the malaria drug discovery pipeline: Screening and hit evaluation of the MMV Hit Generation Library 1 (HGL1) against asexual blood stage Plasmodium falciparum ,using a nano luciferase reporter read-out” (2022).
The whole screen tested about 150,000 compounds, of which about 540 (0.36%) showed an effect of 50% or more. The entries come from a sample that favours strong results as a whole.

System: Plasmodium falciparum
Assay: Primary screen in NF54 nanoGlo assay, in single point, at 2uM, 72h; a lower Z score goes with more inhibition
Assay type: functional, Erythrocyte
Conditions: timepoint 72 hour

Structure (SMILES)	% Inhibition [%]	Z score
Cc1ccccc1CN[C@H]1CCCOCC1	-4	0.53
CO[C@@H](C)C(=O)N(Cc1ncc[nH]1)c1cncc(Br)c1	2	-0.29
C[C@H](NCCn1cccn1)C(=O)N1CCCCC1	3	-0.33
CC(NCc1ccc(Br)c2cccnc12)C1CCOC1 (centres undefined)	-5	0.52
Cc1nn2c(-c3ccc(-c4ccccc4)cc3)ccnc2c1Cl	-12	1.64
OCc1ccnc(-c2cc(O)cc(CC[C@H]3CCCCN3)c2)c1	-3	0.48
COc1ccc(C(=O)C[n+]2cc(-c3ccc(OC)cc3)n3c2CCCC3)cc1	65	-8.89
Cc1cc(C(=O)NCc2ccncc2)c(=O)n(C)c1C	-11	1.52
CN1CCC(n2ncc3[nH]c(-c4ccc(C(F)(F)F)cc4)nc32)CC1	97	-17.43
Cc1ccc(CN2CCN(CC(=O)Nc3cc(C)on3)C(=O)C2=O)cc1	0	-0.03
Cc1ccc(OS(=O)(=O)c2ccc3c(c2)NC(=O)CO3)c(Br)c1	-5	0.38
Cc1nccn1C[C@H]1CCCN(C(=O)Cn2cccn2)C1	-3	0.6
Cc1ccc(NC(=O)N2CC[C@H](N3CCN(C)CC3)[C@H](CCC(=O)O)C2)c(C)c1	16	-2.12
CCOc1cc(CN2CC[S+]([O-])CC2)ccc1OC	6	-1.1
CCc1nnc(NCC(C)(C)CCS(C)(=O)=O)c(C#N)c1CC	2	-0.31
COc1ccc(F)cc1S(=O)(=O)N1CCn2c(nn(C)c2=O)C1	-13	2.3
CCOc1cc(C(=O)Nc2ccc3nc4c(c(Nc5ccc(OC)c(OC)c5)c3c2)CCCC4)cc(OCC)c1OCC	93	-11.16
COCCN1CCC[C@@]2(CCN(Cc3cnn(-c4ccc(Cl)cc4)c3)C2)C1	-9	1.21
CC1CN(C(CNCc2cnn(C)c2)c2cccs2)CCO1 (centres undefined)	-9	0.92
CC(C)=CC1C(C(=O)N(C)CC2COc3ccccc3O2)C1(C)C (centres undefined)	-4	0.45
COc1cc2ncc3c(-c4ccccc4)n[nH]c3c2cc1OC	9	-0.99

Structure (SMILES)	% Inhibition [%]	Z score
Cc1ccc(C)c(Cn2c(C(=O)Nc3ccccc3)cc3cc(NC(=O)c4ccco4)ccc32)c1	2	-0.19
C[C@H]1CCN(c2nc(-c3ccccn3)nc3c2CCC3)C1	90	-12.13
O=C1COc2ccccc2N1Cc1nc(-c2ccc(N3CCOCC3)cc2)no1	-19	2.51
CCCCN(CC)C(=O)Nc1cc(Cl)c(OC)cc1OC	1	-0.07
Cc1nn(C)c(Cl)c1C(=O)Nc1ccc2ccccc2c1	10	-1.64
CCc1noc(CCNC(=O)Nc2cc(C)nn2C2CCCCC2)n1	-3	0.5
Cc1cc(NC(=O)C(=O)NC2CC(C)CC(C)(C)C2)n(-c2nc3c(c(=O)[nH]2)CCC3)n1 (centres undefined)	85	-13.4
Cc1cc(C)c2c(c1)N(C(=O)Cc1cnccc1C)CCO2	-7	0.88
C=C1C(C)(C)[C@@H]2CC[C@@]1(C(=O)N1CCn3c(C(N)=O)cnc3C1)C2	-14	2.1
Cc1cccc(N2CCO[C@@H](CF)C2)n1	5	-0.46
COc1ccc2c(c1)C(N1CCN(C(=O)CC(C)(C)C)CC1)=Nc1ccccc1O2	1	-0.13
CCn1cc(CN2CCN3C(=O)N(c4ccccc4)C(=O)[C@@H]3C2)cn1	-2	0.24
O=C1N[C@@H](c2cccc(OCc3ccccc3)c2)Nc2c1sc(=S)n2-c1ccccc1	-12	1.31
OCC1(CN2CCCC2)CCN(Cc2ccc(Cl)cc2)CC1	2	-0.36
O=S(=O)(Cc1ccc(OC(F)(F)F)cc1)Nc1cccnc1-n1cccn1	2	-0.39
Clc1cccc(OC2CN(C[C@@H]3CCCN4CCCC[C@H]34)C2)c1	3	-0.42
CCOCCCNC(=O)C1CCN(C(=O)c2cc3oc(C)cc3n2Cc2c(F)cccc2Cl)CC1	-1	0.06
COc1ncc(C(=O)NCCCn2ccnc2)cn1	-14	1.29
O=C(Nc1[nH]c(=O)ncc1F)c1coc(-c2ccccc2)n1	80	-14.59
COc1ccc(-c2cc3n(n2)C[C@@](C)(C(=O)NCc2ccccc2)N(Cc2ccccc2Cl)C3=O)cc1	17	-2.69
Cn1c(C(=O)Nc2cc(F)ccc2NC(=O)c2ccccn2)cc(Cl)c1Cl	-27	2.71

Structure (SMILES)	% Inhibition [%]	Z score
CCN(CC)C[C@H](O)COc1ccc(Cl)cc1Cl	9	-1.14
Cc1cc(CNC(=O)N[C@@H]2CCc3cc(F)ccc32)on1	-7	0.96
Cn1c(-c2ccccc2)cn2cc(-c3ccc(Cl)cc3)nc12	54	-1.03
O=C(NCCc1cn2c(n1)CCCC2)c1cccnc1	-1	0.23
CCOc1ccc(-c2noc([C@@H]3Cc4ccccc4N3C(C)=O)n2)cc1Cl	19	-2.19
O=C(Cc1ccccc1Cl)N1CC[C@H](Oc2ccc3ccccc3n2)C1	-5	0.96
CCOc1ccc(Cl)cc1-c1cc(C)n[nH]c1=O	-8	1.52
Cn1ccnc1[C@@H]1CCCN1Cc1nccn1Cc1ccccc1	50	-4.75
CN(CC(=O)NCCCc1ccco1)c1nnc(N2CCCC2=O)s1	-11	2.07
Cc1ccc(S(=O)(=O)c2c(NS(=O)(=O)c3ccc(F)cc3)n(CCc3ccccc3)c3nc4ccccc4nc23)cc1	98	-8.73
COc1ccc2cc(C(=O)NCc3ccnc(Oc4ccccc4)c3)[nH]c2c1	-7	1.13
Cc1cccc(CN2C[C@@H](O)C[C@H]2c2nnc3n2CCN(C(=O)C(C)C)C3)c1	4	-0.68
Cc1cc(C)nc(NCCC[C@H]2CCCCO2)n1	54	0.94
O=C(Nc1onc2c1CCC2)c1cccc2ccccc12	20	-2.27
CC1(C)CN(C(=O)c2c(O)cnc3c(F)cccc23)C1C1CCCO1 (centres undefined)	-4	0.64
C[C@@H](CN1CCOCC1)NC(=O)c1cccc2c1C(=O)OC2(C)C	2	-0.36
Cn1cnc2c1CCN(C[C@H](O)c1ccccc1Cl)C2	0	0.04
C[C@@H](CN)N(C)c1ccnc2cc(Br)cnc12	99	-17.88
CC(C)CC[C@@H](CCNCCN(C)C)c1ccc(Cl)cc1	90	-10.16
COc1ccc(CCNc2nc(-c3ccc(OC)cc3)c3c(N)n(-c4ccc(OC)cc4)nc3n2)cc1	-13	2.28
COc1ccc(-c2c(-c3cccc(OC)c3)[nH]c3c2c(=O)[nH]c(=O)n3C)cc1	90	-8.97

Structure (SMILES)	% Inhibition [%]	Z score
O=C(N[C@@H](Cn1nccn1)c1ccccc1)c1cc(-c2ccccc2)n[nH]1	-4	0.69
Cc1ccsc1C(=O)NCCNc1ncccn1	-7	0.93
Cc1noc(C)c1C(=O)N1CCC[C@H](Oc2ncc(Cl)cn2)C1	-3	0.45
O=C(Nc1ccc2c(c1)OCO2)c1ccc(=O)n(Cc2ccc(Cl)cc2)c1	-15	1.88
COc1ncnc2c1CN(C(=O)NCC1(Cc3ccccc3)CCC1)CC2	29	1.68
Cc1nc(-c2ccnc(NCc3cnc(N(C)C)nc3)c2)n[nH]1	5	-0.63
CCOc1cccc(C(=O)N[C@H]2CCN(Cc3ccccn3)C[C@@H]2O)c1	2	-0.4
C[C@H](Oc1ccccc1F)c1nnc2n1CCCC2	-9	1.39
CCc1cc(C(=O)N2CCN(C/C=C/c3ccccc3)CC2)cc(=O)[nH]1	0	0.04
O=C(N[C@H]1CCN(c2cnccn2)C[C@@H]1O)c1ccc2c(c1)OCO2	0	0.01
CC1(C)COc2ccc(C(=O)N3CC[C@H](O)C3(C)C)cc21	19	-2.22
C[C@H](NCc1ccccc1CN1CCOCC1)C(=O)Nc1cccc2ccccc12	-7	1.29
Cc1oc(-c2ccn[nH]2)cc1S(=O)(=O)Nc1ccc(F)c(Cl)c1	37	-0.01
COc1ccc(Cl)cc1C(=O)Nc1ccnn1C[C@H]1CCOC1	3	-0.37
CC[n+]1ccc(-c2ncc(-c3ccc(C(C)(C)C)cc3)o2)cc1	66	-12.84
Cc1cc(C(=O)N2CCc3cc4ccc3[C@@H]2c2cccc(c2)OCCCNC(=O)c2cc(ccc2O)O4)n(C)n1	-11	1.41
c1ccc(CN2CC[C@H](N3CCOCC3)C2)cc1	3	-0.34
CC(C)(C)c1cc(CN2CCN(S(N)(=O)=O)CC2)n[nH]1	72	-0.86
COc1ccc(NCC(=O)Nc2cc(C(F)(F)F)cc(NC(=O)CNc3ccc(OC)cc3)c2Cl)cc1	-10	1.34
